Screening data from PubChem BioAssay.
rCAG RNA binder: binders of r(CAG) RNA repeats, primary screen, biochemical, fluorescence; r(CAG) RNA repeat, TO-PRO-1 dye displacement fluorescence; inhibition, % at 3 µM; 1.3% of 370,000 active; AID 651821, 2012;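 active = inhibition above the plate cutoff, the mean of all test compounds on that plate plus 3 SD, cut at about 35% in these data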;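 note: higher means more dye released from RNA so lower well fluorescence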
GRIN3A LBD mod: binders of NR3A ligand-binding domain, primary screen, biophysical, differential scanning fluorimetry, uHTS; Glutamate receptor ionotropic, NMDA 3A (GRIN3A) ligand-binding domain; NR3A LBD differential scanning fluorimetry, Tm shift; 0% = protein alone, 100% = glycine-bound protein; Tm shift relative to glycine control, % at 25 µM; 2.5% of 340,000 active; AID 1259313, 2017;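 active = melting temperature shift of at least 10% of the positive control shift, at one fixed dose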
Myeloid diff 2: induction of myeloid progenitor differentiation, primary screen, cell-based, flow cytometry, MLPCN library; ER-HoxA9 myeloid progenitors, lysozyme-GFP differentiation; calls only at 10 µM; 1% of 360,000 active; AID 624256, 2012;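 active = normalized GFP-positive differentiation at or above the plate's own cutoff, the solvent-only control mean plus 3 SD; inconclusive = no clear call, values can overlap the other calls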;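 note: cells exposed to compound for four days before flow analysis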
FAS-TE inh: FAS thioesterase domain inhibitors, primary screen, biochemical, fluorescence intensity, uHTS. inhibition, % at 15 µM. recombinant FAS-TE, OMFH fluorogenic substrate, fluorescence endpoint. 0.67% of 360,000 active. Fatty acid synthase (Homo sapiens), P49327;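 active = compounds whose normalised, plate-corrected inhibition of enzyme fluorescence in the single-dose primary screen is 50% or more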
MPTP inh: mitochondrial permeability transition pore inhibitors, primary screen, biochemical, isolated mouse mitochondria, absorbance | Ca2+ swelling absorbance, 30 min | 1.4% of 360,000 active | inhibition, % at 10 µM;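 active = inhibition of 50% or more, scaled per plate between neutral and stimulator controls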
FAS-TE inh conf: FAS thioesterase domain inhibitors, confirmation, biochemical, fluorescence intensity, single concentration | inhibition, % at 15 µM | recombinant FAS-TE, OMFH fluorogenic substrate | shares compounds with FAS-TE inh | 45% of 2,300 active;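 active = compounds inhibiting the enzyme by at least 50% at 15 µM in any one of the replicates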
Each line names hits and unclear results; the compound was inactive in the other large screens (follow-up assays come after a bar, where shown). Most compounds without a hit are left out; they make up all but 5.7% or so of the library.

Cc1ccsc1C(=O)N1CCCC(C(=O)c2cc(F)ccc2F)C1 (stereo not drawn)	none
O=C(N[C@@H](Cc1cccnc1)C(=O)N1CCC[C@H]1C(=O)NCCc1ccccc1Cl)C1CC1	none (no result: GRIN3A LBD mod, Myeloid diff 2, FAS-TE inh, MPTP inh)
O=[N+]([O-])c1c(NCCCO)cc(Sc2nc3ccccc3s2)c2nonc12	Myeloid diff 2 inconclusive, FAS-TE inh 76.8 (no result: rCAG RNA binder) | FAS-TE inh conf 75.1
O=C(Nc1nc2cc(Cl)ccc2s1)C1CCCN(S(=O)(=O)c2cccc3cccnc23)C1 (stereo not drawn)	FAS-TE inh 69 (no result: rCAG RNA binder) | FAS-TE inh conf inactive
COc1cc(OC)nc(Nc2nc(C(N)Cc3ccc(Cl)cc3)cs2)n1 (stereo not drawn)	none (no result: GRIN3A LBD mod)
O=C(NCc1ccccc1)[C@@H]1CCCN1C(=O)[C@H]1CCCN1C(=O)c1ccc(F)c(F)c1	none (no result: GRIN3A LBD mod, Myeloid diff 2, FAS-TE inh, MPTP inh)
Cc1noc(C)c1NC(=O)Nc1cccc2c1O[C@H](CN(C)C(=O)Nc1ccc3c(c1)OCO3)[C@@H](C)CN([C@H](C)CO)C2=O	none
C=CCn1c(O)c(N=NC(=S)Nc2ccccc2C)c2cc(S(=O)(=O)N3CCOCC3)ccc21	FAS-TE inh 64 | FAS-TE inh conf inactive
COc1ccc(-n2ccc(=O)c(C(=O)Nc3ccc(S(=O)(=O)Nc4nccs4)cc3)n2)cc1	none
COc1ccc(/C=C2\SC(=Nc3ccccc3OC)NC2=O)cc1	none
O=C(Cn1nc2ccccc2n1)N/N=C/c1cc(Cl)cc([N+](=O)[O-])c1O	FAS-TE inh 61.2 (no result: Myeloid diff 2) | FAS-TE inh conf 51.7
O=c1[nH]c2ccc(NCc3ccccc3OCc3ccc(Cl)cc3)cc2[nH]1	none
Cc1c([N+](=O)[O-])cc(C(=O)Nc2ccc(Cc3ccncc3)cc2)cc1[N+](=O)[O-]	FAS-TE inh 63.3 | FAS-TE inh conf 51.0
O=C1Nc2ccccc2/C1=N/N=C/c1ccc(-c2ccc([N+](=O)[O-])cc2)o1	none
O=C(CCC(=O)c1ccc(F)cc1)Nc1cccc(Br)c1	none
O=C1OCCN1C(=O)[C@H]1[C@H](c2ccccc2)C(c2ccc(F)cc2)=NN1c1ccc(Br)cc1	FAS-TE inh 98.4 | FAS-TE inh conf inactive
COC(=O)C1=C(C(=O)OC)[C@]2([C@H]3CC=CCN[C@@H](Cc4ccccc4)C(=O)N3Cc3ccccc3)C=C[C@H]1O2	FAS-TE inh 53.7 | FAS-TE inh conf inactive
CC(C)(Cc1nc2ccccc2[nH]1)c1nc2ccccc2[nH]1	none (no result: GRIN3A LBD mod)
CCOc1ccc2nc(NC(=O)Cc3cccs3)sc2c1	none (no result: rCAG RNA binder)
CNc1ccccc(C(=O)/C=C/c2ccccc2OC)c1=O	none
CC(/C=C1\SC(=S)N(NC(=O)c2ccccc2C)C1=O)=C\c1ccccc1	none
COc1ccc(OC)c([N+](=O)[O-])c1C(N)=O	none
O=C(CN1CCCCC1)Nc1nnc(-c2ccccc2)s1	none
N#C/C(=C\c1cccnc1)C(=O)Nc1ccc(O)cc1F	none
N=c1c(S(=O)(=O)c2ccc(Cl)cc2)cc2c(=O)n3ccccc3nc2n1C1CCCC1	FAS-TE inh 65 | FAS-TE inh conf inactive
CC(C)c1ccc(NC(=O)c2cc([N+](=O)[O-])ccc2N2CCOCC2)cc1	FAS-TE inh 74 | FAS-TE inh conf inactive
CC(Cc1ccccc1)=NNS(=O)(=O)c1ccc([N+](=O)[O-])cc1	FAS-TE inh 60 | FAS-TE inh conf 66
COc1ccc(C(=O)Nc2cc([N+](=O)[O-])ccc2N2CCCC2)cc1	FAS-TE inh 58 | FAS-TE inh conf 52
CCOC(=O)C1=CCC(c2ccc([N+](=O)[O-])cc2)N(S(=O)(=O)c2ccc(C)cc2)C1 (stereo not drawn)	none (no result: GRIN3A LBD mod, Myeloid diff 2, FAS-TE inh, MPTP inh)
CCN(CC)S(=O)(=O)c1ccc(N2CCc3ccccc3C2)nc1	FAS-TE inh 63.9 | FAS-TE inh conf 63.2
